Paper PMC7862700, “An all-to-all approach to the identification of sequence-specific readers for epigenetic DNA modifications on cytosine”

Experiments:
Experiment in all cases: DAPPL (digital affinity profiling via proximity ligation, sequencing); 10 mM Tris-HCl pH 7.5, 50 mM NaCl, 1 mM DTT, 4% glycerol, room temperature, 30 min; GST-TFs on glutathione beads, 16-mer random dsDNA library, 0.1% formaldehyde crosslink after washing; high values mean tight binding
Details in all cases: protein: recombinant; tags: N-terminal GST; dsDNA, one strand shown
[1] = molecular target: T1, FLI1 (Homo sapiens, UniProt Q01543 1-452)
T1 sequence: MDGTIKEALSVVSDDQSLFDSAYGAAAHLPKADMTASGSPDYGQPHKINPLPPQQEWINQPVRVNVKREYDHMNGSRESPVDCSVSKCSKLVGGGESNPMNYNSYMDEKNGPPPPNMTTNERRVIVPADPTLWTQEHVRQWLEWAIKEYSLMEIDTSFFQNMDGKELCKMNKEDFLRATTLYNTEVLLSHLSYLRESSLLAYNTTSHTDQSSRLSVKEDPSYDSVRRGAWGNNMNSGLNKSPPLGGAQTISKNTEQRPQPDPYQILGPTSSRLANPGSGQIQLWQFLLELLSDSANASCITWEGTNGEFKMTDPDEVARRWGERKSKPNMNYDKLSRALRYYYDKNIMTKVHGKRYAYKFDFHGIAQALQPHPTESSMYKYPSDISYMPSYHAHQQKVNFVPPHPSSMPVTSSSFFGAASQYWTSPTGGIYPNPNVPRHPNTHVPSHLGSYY
Procedure, shortened: (§1)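 GST fusions of human transcription factors were expressed in yeast and captured with glutathione beads. Once given DNA barcodes and pooled alongside a tag-only sample, they were incubated for 30 min at room temperature with 200 nmole of a random double-stranded 16-mer DNA library in Tris/NaCl/DTT/glycerol buffer, then washed, crosslinked (0.1% formaldehyde), proximity-ligated, PCR-amplified and sequenced on an Illumina NextSeq500. The binding signal of each hexamer is its read frequency for a factor divided by its frequency for the tag-only sample.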

[2] = molecular target: T2, ELK1 (Homo sapiens, UniProt P19419 1-428)
T2 sequence: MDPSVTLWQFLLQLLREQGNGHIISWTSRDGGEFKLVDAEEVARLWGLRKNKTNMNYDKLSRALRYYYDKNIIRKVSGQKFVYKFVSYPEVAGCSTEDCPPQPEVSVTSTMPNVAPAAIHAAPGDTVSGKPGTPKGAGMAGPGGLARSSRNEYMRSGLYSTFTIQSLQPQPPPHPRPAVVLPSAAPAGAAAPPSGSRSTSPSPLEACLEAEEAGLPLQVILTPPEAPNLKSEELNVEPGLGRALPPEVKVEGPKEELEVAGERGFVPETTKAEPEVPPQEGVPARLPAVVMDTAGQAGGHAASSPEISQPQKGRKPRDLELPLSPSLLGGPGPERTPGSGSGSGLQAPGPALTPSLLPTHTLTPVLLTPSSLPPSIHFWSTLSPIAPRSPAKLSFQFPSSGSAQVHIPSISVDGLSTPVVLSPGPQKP
Procedure, shortened: as §1

[3] = molecular target: T3, GABPA (Homo sapiens, UniProt Q06546 1-454)
T3 sequence: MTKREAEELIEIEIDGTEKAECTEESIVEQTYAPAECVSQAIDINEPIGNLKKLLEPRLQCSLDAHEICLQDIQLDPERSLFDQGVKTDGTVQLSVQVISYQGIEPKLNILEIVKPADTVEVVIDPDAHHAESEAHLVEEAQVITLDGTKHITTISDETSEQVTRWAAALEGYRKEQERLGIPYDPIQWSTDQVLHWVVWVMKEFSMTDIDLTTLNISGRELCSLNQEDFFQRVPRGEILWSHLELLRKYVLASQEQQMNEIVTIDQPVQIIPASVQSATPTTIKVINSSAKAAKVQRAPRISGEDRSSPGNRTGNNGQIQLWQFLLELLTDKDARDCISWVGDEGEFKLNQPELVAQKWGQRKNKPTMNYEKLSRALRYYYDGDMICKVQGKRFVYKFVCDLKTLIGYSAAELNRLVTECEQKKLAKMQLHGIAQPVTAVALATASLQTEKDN
Procedure, shortened: as §1

[4] = molecular target: T4, ERG (Homo sapiens, UniProt P11308 1-479)
T4 sequence: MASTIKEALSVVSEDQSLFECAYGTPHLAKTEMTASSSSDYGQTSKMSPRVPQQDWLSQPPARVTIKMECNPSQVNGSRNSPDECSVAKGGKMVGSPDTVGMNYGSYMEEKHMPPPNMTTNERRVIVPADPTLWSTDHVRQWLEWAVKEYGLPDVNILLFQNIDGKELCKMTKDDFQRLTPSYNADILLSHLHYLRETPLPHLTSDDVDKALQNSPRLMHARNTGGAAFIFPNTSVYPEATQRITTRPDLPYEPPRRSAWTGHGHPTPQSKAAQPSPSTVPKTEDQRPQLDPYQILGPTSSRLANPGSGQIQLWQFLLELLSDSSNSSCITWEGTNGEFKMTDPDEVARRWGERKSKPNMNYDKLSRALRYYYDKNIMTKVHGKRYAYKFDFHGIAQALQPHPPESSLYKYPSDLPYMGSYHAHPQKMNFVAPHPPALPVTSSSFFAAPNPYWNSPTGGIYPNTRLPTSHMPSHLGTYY
Procedure, shortened: as §1

[5] = molecular target: ELF1 (Homo sapiens, UniProt P32519 1-619)
Procedure, shortened: as §1

[6] = molecular target: T5, EHF (Homo sapiens, UniProt Q9NZC4 1-300)
T5 sequence: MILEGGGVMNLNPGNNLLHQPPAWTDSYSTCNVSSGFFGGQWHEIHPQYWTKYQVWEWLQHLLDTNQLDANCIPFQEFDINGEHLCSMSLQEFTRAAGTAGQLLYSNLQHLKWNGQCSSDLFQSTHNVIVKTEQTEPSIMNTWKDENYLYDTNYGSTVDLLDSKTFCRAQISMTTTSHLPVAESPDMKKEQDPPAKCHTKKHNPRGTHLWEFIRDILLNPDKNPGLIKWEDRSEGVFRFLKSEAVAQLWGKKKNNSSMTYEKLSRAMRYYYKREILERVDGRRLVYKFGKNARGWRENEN
Procedure, shortened: as §1

[7] = molecular target: SPI1 (Homo sapiens, UniProt P17947 1-270)
Procedure, shortened: as §1

[8] = molecular target: SPIB (Homo sapiens, UniProt Q01892 1-262)
Procedure, shortened: as §1

[9] = molecular target: T6, ELK3 (Homo sapiens, UniProt P41970 1-407)
T6 sequence: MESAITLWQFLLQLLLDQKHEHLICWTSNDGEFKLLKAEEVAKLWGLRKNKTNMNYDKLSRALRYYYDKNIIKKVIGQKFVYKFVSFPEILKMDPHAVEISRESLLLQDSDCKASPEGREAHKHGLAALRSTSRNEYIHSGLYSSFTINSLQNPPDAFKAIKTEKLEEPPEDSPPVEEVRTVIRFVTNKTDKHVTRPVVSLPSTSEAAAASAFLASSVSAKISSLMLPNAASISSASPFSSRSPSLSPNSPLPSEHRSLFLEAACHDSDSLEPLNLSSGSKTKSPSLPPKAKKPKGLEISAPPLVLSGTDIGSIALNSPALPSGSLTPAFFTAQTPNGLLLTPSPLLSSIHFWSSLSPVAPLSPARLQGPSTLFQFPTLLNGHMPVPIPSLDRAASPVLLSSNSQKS
Procedure, shortened: as §1

Sequence of ELF1 (P32519 whole entry): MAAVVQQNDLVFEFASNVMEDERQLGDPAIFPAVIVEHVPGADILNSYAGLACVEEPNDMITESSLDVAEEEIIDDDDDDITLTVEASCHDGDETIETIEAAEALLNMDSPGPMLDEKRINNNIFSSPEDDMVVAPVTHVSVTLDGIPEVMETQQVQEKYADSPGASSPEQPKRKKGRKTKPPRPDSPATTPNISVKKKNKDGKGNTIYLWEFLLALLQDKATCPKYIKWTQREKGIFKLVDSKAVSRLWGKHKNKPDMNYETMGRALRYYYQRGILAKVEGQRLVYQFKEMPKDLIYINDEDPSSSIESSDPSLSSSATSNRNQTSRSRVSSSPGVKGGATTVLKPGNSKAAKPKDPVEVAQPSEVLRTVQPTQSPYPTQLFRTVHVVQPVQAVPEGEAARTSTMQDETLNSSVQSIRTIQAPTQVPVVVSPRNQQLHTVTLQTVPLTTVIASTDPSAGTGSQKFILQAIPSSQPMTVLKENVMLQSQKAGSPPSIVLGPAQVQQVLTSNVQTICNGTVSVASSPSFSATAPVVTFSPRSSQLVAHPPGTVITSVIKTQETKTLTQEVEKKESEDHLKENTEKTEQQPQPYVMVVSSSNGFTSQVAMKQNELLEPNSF
Sequence of SPIB (Q01892 whole entry): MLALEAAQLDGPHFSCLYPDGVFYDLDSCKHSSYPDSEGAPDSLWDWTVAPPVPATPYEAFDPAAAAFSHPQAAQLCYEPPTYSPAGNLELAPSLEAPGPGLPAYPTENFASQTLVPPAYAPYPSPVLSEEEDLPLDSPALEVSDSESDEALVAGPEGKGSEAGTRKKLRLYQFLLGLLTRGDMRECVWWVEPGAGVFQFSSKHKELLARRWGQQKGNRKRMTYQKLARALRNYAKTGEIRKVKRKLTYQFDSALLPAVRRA

With TAGCTC the binding signal [1] was 1.17 fold enrichment (6-mer frequency, TF over GST control), the binding signal [2] was 1.13 fold enrichment (6-mer frequency, TF over GST control) and the binding signal [3] was 1.2 fold enrichment (6-mer frequency, TF over GST control). For the same sequence, the binding signal [4] was 1.11 fold enrichment (6-mer frequency, TF over GST control), the binding signal [5] was 1.18 fold enrichment (6-mer frequency, TF over GST control) and the binding signal [6] was 1.25 fold enrichment (6-mer frequency, TF over GST control). For the same sequence, the binding signal [7] was 1.21 fold enrichment (6-mer frequency, TF over GST control), the binding signal [8] was 1.05 fold enrichment (6-mer frequency, TF over GST control) and the binding signal [9] was 1.28 fold enrichment (6-mer frequency, TF over GST control).
